Laboratory results from PubChem BioAssay (NCI).
The panel holds about 83,000 compounds, 20% with a hit somewhere; the sample as a whole holds those more often.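 Each cell line was grown in a 96-well plate and treated with one concentration of compound for 48 hours. Values below 10 were considered active.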 Active and inactive are the calls of the source.

Tests used:
Experiment in all cases: NCI-60 one-dose screen, 48 h (100 = growth as untreated, 0 = no growth, -100 = all killed)
Settings in all cases: 10 µM
NCI-H23 lung = test system: NCI-H23 lung
NCI-H226 lung = test system: NCI-H226 lung
NCI-H322M lung = test system: NCI-H322M lung
NCI-H460 lung = test system: NCI-H460 lung
NCI-H522 lung = test system: NCI-H522 lung
A549/ATCC NSCLC = test system: A549/ATCC NSCLC
786-0 renal = test system: 786-0 renal
COLO 205 colon = test system: COLO 205 colon
DU-145 prostate = test system: DU-145 prostate
K-562 leukemia = test system: K-562 leukemia
MALME-3M melanoma = test system: MALME-3M melanoma
MDA-MB-231 breast = test system: MDA-MB-231 breast
RXF 393 renal = test system: RXF 393 renal
SF-268 CNS = test system: SF-268 CNS
SF-295 CNS = test system: SF-295 CNS
SF-539 CNS = test system: SF-539 CNS
UACC-257 melanoma = test system: UACC-257 melanoma
M14 melanoma = test system: M14 melanoma
HCT-15 colon = test system: HCT-15 colon
HOP-62 NSCLC = test system: HOP-62 NSCLC

Measured: growth

CCOC(=O)N1C/C(=C/c2ccc(Cl)cc2)C(=O)/C(=C/c2ccc(Cl)cc2)C1
active: K-562 leukemia 3.7%
inactive: NCI-H23 lung 72.1% | NCI-H226 lung 39.3% | NCI-H322M lung 79.2% | NCI-H460 lung 77.8% | NCI-H522 lung 65.5% | A549/ATCC NSCLC 61.1% | 786-0 renal 65.6% | COLO 205 colon 45.3% | DU-145 prostate 46.3% | MALME-3M melanoma 84.9% | MDA-MB-231 breast 68.3% | RXF 393 renal 47.4% | SF-268 CNS 52.3% | SF-295 CNS 44.2% | SF-539 CNS 98% | UACC-257 melanoma 94.2% | M14 melanoma 57.1% | HCT-15 colon 34.3%

Nc1ccc2c(c1)Cc1cc(N)c(Br)cc1-2
inactive: NCI-H23 lung 92.1% | NCI-H226 lung 106% | NCI-H322M lung 113% | NCI-H460 lung 97% | NCI-H522 lung 96.7% | A549/ATCC NSCLC 100% | 786-0 renal 120% | COLO 205 colon 107% | DU-145 prostate 121% | K-562 leukemia 99.7% | MALME-3M melanoma 104% | MDA-MB-231 breast 116% | RXF 393 renal 111% | SF-268 CNS 109% | SF-295 CNS 76.8% | SF-539 CNS 83.1% | UACC-257 melanoma 109% | M14 melanoma 102% | HCT-15 colon 97.3%

CCN(CC)CCOc1nc2cc(OC)c(OC)cc2c2c1-c1ccc(OC)cc1C2=O
inactive: NCI-H23 lung 77.3% | NCI-H226 lung 74.3% | NCI-H322M lung 83.9% | NCI-H460 lung 25.6% | NCI-H522 lung 73.9% | A549/ATCC NSCLC 66.1% | 786-0 renal 87.8% | COLO 205 colon 72.7% | DU-145 prostate 64.1% | K-562 leukemia 69.6% | MDA-MB-231 breast 92.4% | RXF 393 renal 86.2% | SF-268 CNS 44.3% | SF-295 CNS 29.6% | SF-539 CNS 81.9% | UACC-257 melanoma 101% | M14 melanoma 85.9% | HCT-15 colon 81.4%

CCc1ccc2c(c1)N(CCO)C1=C(C(=O)OC1)C2c1ccccc1 (stereo not drawn)
active: NCI-H522 lung 4.79%
inactive: NCI-H23 lung 101% | NCI-H226 lung 102% | NCI-H322M lung 115% | NCI-H460 lung 109% | A549/ATCC NSCLC 104% | 786-0 renal 97.1% | COLO 205 colon 109% | DU-145 prostate 115% | K-562 leukemia 49.1% | MDA-MB-231 breast 103% | RXF 393 renal 94.3% | SF-268 CNS 106% | SF-295 CNS 86% | SF-539 CNS 103% | M14 melanoma 78.9% | HCT-15 colon 71.6%

O=C(/C(=C/c1ccccc1)CN1CCCCC1)c1ccccc1
inactive: NCI-H322M lung 47.1% | SF-295 CNS 38.6%
active: NCI-H23 lung -51.5% | NCI-H226 lung -31% | NCI-H460 lung -23.9% | NCI-H522 lung -84% | A549/ATCC NSCLC -14.2% | 786-0 renal -91.5% | COLO 205 colon -79.1% | DU-145 prostate 8.22% | K-562 leukemia 2.9% | MDA-MB-231 breast -24.8% | RXF 393 renal -77.6% | SF-268 CNS -9.79% | SF-539 CNS -43.4% | UACC-257 melanoma -0.832% | M14 melanoma -48.4% | HCT-15 colon -40.6%

Cc1ccc(NC(=O)CSc2nc3ccccc3c(=O)n2CCc2ccccc2)c(C(=O)O)c1
inactive: NCI-H23 lung 101% | NCI-H226 lung 101% | NCI-H322M lung 90.9% | HOP-62 NSCLC 94.4% | NCI-H460 lung 110% | NCI-H522 lung 90.1% | 786-0 renal 90.5% | COLO 205 colon 103% | DU-145 prostate 117% | MDA-MB-231 breast 90.6% | SF-268 CNS 104% | SF-295 CNS 91.8% | SF-539 CNS 104% | UACC-257 melanoma 98.1% | M14 melanoma 97.8% | HCT-15 colon 107%

O=C1/C(=C\c2ccccc2)CN(C(=O)c2ccccc2F)C/C1=C\c1ccccc1
active: NCI-H522 lung -3.31% | 786-0 renal -40.8% | DU-145 prostate 7.15% | K-562 leukemia 0.045% | MALME-3M melanoma -34.5% | RXF 393 renal -78.2% | SF-295 CNS 6.51% | UACC-257 melanoma -10.1% | M14 melanoma -59.5% | HCT-15 colon -28.5%
inactive: NCI-H23 lung 33.8% | NCI-H226 lung 27.9% | NCI-H322M lung 74.6% | NCI-H460 lung 51.6% | A549/ATCC NSCLC 53.3% | COLO 205 colon 14.6% | MDA-MB-231 breast 12.7% | SF-268 CNS 16.9% | SF-539 CNS 40.5%

O=C(/C=C/c1cc2ccccc2[nH]c1=O)c1ccc2c(c1)OCO2
inactive: NCI-H23 lung 98.5% | NCI-H226 lung 114% | NCI-H322M lung 92% | NCI-H460 lung 94.4% | A549/ATCC NSCLC 93.4% | 786-0 renal 102% | COLO 205 colon 95.7% | DU-145 prostate 102% | K-562 leukemia 87.4% | MALME-3M melanoma 78% | MDA-MB-231 breast 94% | RXF 393 renal 112% | SF-268 CNS 93.6% | SF-295 CNS 100% | SF-539 CNS 88.2% | UACC-257 melanoma 94.2% | M14 melanoma 87.3% | HCT-15 colon 97.6%
active: NCI-H522 lung 3.16%

COc1ccc2c(c1)N(CCO)C1=C(C(=O)OC1)C2c1cc(OC)c(OC)c(OC)c1 (stereo not drawn)
inactive: NCI-H23 lung 17.4% | NCI-H322M lung 17% | HOP-62 NSCLC 25.6% | 786-0 renal 25.3% | K-562 leukemia 15% | RXF 393 renal 55.5% | SF-268 CNS 23.9% | UACC-257 melanoma 47.4% | M14 melanoma 11.2%
active: NCI-H226 lung 2.05% | NCI-H460 lung 0.781% | NCI-H522 lung -36.1% | COLO 205 colon -65.4% | DU-145 prostate -30.8% | MDA-MB-231 breast -24.4% | SF-295 CNS -20.6% | SF-539 CNS -6.38% | HCT-15 colon 5.29%
